Common to all, as to parameters: scale not given: direction of the effect not stated beside the values
The target of test [1] is Protein translocase subunit SecA (Escherichia coli (strain K12)) (UniProt P10408). The experiment in a line: Assay to Identify E. coli SecA ATPase Inhibitors. It counts as functional. The following applies: 30 µM.
Test [2] has as its target T1, Ubiquitin-activating enzyme e1, putative (Leishmania donovani (strain BPK282A1)) (UniProt E9BSI1).
T1 sequence (whole entry): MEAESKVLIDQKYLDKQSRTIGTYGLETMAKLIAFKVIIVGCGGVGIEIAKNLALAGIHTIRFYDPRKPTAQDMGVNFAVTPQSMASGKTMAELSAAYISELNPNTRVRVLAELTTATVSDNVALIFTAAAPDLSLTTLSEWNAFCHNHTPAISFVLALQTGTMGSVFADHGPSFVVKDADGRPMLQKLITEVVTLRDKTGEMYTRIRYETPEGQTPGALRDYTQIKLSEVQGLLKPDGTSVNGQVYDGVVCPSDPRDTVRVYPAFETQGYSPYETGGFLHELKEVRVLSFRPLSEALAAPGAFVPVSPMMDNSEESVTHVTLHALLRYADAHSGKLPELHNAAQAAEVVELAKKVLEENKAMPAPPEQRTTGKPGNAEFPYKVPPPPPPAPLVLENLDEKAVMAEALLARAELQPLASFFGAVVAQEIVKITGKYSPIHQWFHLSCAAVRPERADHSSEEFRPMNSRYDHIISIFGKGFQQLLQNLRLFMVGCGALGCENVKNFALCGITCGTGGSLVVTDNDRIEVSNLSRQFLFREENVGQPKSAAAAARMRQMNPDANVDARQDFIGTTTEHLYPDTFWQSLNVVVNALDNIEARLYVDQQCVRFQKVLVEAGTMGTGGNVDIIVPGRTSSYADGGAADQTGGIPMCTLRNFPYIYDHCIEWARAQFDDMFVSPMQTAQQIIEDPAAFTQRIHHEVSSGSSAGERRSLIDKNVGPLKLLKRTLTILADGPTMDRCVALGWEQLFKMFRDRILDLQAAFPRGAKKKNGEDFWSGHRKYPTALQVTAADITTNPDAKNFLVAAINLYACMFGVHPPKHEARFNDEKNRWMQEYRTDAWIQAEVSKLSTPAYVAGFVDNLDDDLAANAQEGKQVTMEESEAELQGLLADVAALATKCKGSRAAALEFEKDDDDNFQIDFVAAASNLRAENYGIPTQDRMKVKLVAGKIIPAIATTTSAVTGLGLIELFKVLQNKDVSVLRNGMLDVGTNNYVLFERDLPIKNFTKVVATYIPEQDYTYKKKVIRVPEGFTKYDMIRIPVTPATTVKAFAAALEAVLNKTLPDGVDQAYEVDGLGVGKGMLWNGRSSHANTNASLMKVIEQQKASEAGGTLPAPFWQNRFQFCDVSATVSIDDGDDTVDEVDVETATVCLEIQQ
The experiment in a line: Leishmania donovani Ubiquitin Activating Enzyme (LdE1). It counts as functional. To be noted: 30 µM.

The target in test [3] is AMP-activated protein kinase, AMPK (Homo sapiens) (UniProt P54646+O43741+P54619+Q9UGJ0+Q9Y478+Q13131+Q9UGI9). The test can be described thus: AMP-dependent Kinase enzyme assay. An in vitro enzyme assay that detects ADP turnover that is directly proportional to AMPK activity. This uses naive AMPK that is activated during the assay with MK-8722. The test is classed as functional. To be noted: 30 µM.

For test [4], the target named is Sialic acid-binding Ig-like lectin 9 (Homo sapiens) (UniProt Q9Y336). The test can be described thus: Hs-Siglec9 ALPHAscreen SOP 20170721. To be noted: 10 µM.
The next test deals with Trypanosoma cruzi. The test can be described thus: Trypanosoma cruzi phosphomannomutase and mannose-1-phosphate guanylyltransferase assay. The test is classed as functional. The following applies: 10 µM.
Test [5] deals with T2, Arginase-2, mitochondrial (Homo sapiens) (UniProt P78540).
T2 sequence (whole entry): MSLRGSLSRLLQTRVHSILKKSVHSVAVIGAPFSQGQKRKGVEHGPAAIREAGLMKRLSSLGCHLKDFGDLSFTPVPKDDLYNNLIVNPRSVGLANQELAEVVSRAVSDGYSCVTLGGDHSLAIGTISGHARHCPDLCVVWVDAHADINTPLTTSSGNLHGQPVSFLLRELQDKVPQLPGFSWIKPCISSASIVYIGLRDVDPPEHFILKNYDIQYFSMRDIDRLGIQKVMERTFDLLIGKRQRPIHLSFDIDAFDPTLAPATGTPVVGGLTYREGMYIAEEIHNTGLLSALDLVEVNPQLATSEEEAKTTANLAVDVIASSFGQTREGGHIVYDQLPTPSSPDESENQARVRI
The test can be described thus: in vitro enzyme assay to detect the production of urea directly proportional to the activity of Arginase II. Also: in the data most compounds retested in dose-response had high values. The test is classed as functional. To be noted: 33.3 µM.

The target in test [6] is T3, Proteasome subunit beta (Trypanosoma cruzi) (UniProt O96673).
T3 sequence (whole entry): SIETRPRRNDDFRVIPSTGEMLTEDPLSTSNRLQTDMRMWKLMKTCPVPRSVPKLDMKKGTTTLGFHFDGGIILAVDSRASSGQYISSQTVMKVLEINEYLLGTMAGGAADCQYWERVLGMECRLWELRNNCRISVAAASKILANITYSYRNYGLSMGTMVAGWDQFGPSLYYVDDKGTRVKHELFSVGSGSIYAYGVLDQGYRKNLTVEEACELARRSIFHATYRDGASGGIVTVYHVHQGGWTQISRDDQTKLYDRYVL
The experiment in a line: Trypanosoma cruzi proteasome chymotrypsin-like activity (TcProtChymo) assay. Also: in the data most compounds retested in dose-response had high values. It counts as functional. To be noted: 9.37 µM.

For the next test, the species on record is Homo sapiens. The experiment in a line: To identify inhibition of the IFN signalling (Jak-Stat) pathway via expression of an eGFP reporter gene under the control of an IFN-stimulated response element (ISRE) containing MxA promoter. The test is classed as functional. The following applies: 30 µM.
In test [7] the target is T4, Tyrosyl-tRNA synthetase, putative (Trypanosoma cruzi (strain CL Brener)) (UniProt Q4DSP6).
T4 sequence (whole entry): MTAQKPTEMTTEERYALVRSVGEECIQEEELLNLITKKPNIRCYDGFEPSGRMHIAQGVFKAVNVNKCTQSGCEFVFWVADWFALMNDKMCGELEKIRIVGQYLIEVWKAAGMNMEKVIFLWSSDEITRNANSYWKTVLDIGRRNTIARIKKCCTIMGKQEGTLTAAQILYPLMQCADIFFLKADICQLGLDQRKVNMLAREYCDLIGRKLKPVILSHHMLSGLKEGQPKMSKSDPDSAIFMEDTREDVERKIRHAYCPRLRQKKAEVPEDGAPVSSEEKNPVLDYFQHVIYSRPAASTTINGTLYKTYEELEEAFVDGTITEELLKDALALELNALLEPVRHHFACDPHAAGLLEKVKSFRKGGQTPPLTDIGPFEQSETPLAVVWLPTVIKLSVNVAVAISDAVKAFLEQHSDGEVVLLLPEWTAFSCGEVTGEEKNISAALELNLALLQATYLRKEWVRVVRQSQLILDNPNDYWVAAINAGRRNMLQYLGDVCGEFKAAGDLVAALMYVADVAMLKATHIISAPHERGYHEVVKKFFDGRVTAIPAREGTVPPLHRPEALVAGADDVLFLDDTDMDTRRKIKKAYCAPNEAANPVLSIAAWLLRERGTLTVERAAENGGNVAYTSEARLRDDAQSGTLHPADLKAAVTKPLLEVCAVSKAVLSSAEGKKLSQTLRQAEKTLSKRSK
The experiment in a line: Trypanosoma cruzi tyrosyl tRNA synthetase (TcYRS) _High Tyrosine SOP. Also: in the data most compounds retested in dose-response had high values. The test is classed as functional. To be noted: 30 µM.

Test [8] has as its target T4, Tyrosyl-tRNA synthetase, putative (Trypanosoma cruzi (strain CL Brener)). The test can be described thus: Trypanosoma cruzi tyrosyl tRNA synthetase (TcYRS) SOP. The test is classed as functional. The following applies: 30 µM.
Test [9] deals with Chromo domain-containing protein 1 (Saccharomyces cerevisiae (strain ATCC 204508 / S288c) (Baker's yeast)) (UniProt P32657). The test can be described thus: ScCHD-1 Enzyme Inhibition Assay. Also: in the data most compounds retested in dose-response had high values. The test is classed as functional. To be noted: 30 µM.

The values below come from ChEMBL document CHEMBL3988442, “University of Dundee, Small-Polar-MMV Screening Library” (2021).

For some of these results: Measured potencies and affinities stand elsewhere.

Chain of Chromo domain-containing protein 1 (Saccharomyces cerevisiae (strain ATCC 204508 / S288c) (Baker's yeast)) (P32657 whole entry, the tested form may be a part): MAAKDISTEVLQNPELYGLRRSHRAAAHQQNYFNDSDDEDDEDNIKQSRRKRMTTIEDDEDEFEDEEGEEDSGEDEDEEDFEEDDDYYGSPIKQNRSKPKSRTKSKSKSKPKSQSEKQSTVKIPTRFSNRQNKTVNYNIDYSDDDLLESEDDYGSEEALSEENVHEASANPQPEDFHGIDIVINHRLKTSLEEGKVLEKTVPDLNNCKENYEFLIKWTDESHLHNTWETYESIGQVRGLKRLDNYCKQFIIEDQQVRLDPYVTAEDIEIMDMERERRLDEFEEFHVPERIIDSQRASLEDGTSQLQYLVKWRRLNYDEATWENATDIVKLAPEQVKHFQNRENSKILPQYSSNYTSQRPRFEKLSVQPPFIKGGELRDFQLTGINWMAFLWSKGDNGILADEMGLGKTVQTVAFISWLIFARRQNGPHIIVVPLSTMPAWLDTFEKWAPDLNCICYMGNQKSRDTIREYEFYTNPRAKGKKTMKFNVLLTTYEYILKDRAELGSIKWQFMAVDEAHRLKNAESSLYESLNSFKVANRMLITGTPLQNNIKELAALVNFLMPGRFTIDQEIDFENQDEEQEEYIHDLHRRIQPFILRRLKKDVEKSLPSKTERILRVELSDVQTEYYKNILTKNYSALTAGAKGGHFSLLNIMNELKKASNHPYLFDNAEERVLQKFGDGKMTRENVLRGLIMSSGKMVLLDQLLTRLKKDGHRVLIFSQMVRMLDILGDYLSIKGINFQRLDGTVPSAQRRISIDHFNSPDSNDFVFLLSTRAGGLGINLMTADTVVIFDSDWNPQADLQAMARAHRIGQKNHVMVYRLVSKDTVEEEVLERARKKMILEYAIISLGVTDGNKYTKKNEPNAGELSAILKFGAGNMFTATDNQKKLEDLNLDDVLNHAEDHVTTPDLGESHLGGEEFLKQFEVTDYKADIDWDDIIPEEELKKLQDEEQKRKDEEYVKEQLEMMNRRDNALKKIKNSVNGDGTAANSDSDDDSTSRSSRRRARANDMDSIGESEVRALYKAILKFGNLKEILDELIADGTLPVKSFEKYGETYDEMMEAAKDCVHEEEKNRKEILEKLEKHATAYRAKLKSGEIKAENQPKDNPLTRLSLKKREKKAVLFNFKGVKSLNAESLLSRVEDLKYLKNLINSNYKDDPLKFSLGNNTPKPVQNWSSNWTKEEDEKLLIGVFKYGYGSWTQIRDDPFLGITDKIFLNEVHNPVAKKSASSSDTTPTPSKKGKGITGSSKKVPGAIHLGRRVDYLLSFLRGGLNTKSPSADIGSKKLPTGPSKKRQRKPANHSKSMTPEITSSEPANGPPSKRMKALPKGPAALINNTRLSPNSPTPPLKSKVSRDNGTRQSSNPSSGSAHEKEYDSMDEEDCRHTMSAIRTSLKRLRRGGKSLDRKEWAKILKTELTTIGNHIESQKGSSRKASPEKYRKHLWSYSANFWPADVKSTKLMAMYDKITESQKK
Chain of Sialic acid-binding Ig-like lectin 9 (Homo sapiens) (Q9Y336 whole entry): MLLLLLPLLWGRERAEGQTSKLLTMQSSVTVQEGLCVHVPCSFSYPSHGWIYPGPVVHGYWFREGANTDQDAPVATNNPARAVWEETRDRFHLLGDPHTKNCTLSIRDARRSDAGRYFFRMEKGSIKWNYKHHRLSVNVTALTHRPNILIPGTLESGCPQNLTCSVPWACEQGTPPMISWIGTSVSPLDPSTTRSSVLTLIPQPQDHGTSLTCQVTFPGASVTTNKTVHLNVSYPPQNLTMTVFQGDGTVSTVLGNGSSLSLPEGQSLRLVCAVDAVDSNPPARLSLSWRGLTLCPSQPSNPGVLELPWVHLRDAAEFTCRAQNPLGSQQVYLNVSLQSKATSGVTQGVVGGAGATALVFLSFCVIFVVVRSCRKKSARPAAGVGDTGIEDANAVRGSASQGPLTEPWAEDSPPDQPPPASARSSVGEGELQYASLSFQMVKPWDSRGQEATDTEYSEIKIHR
Chain of Protein translocase subunit SecA (Escherichia coli (strain K12)) (P10408 whole entry): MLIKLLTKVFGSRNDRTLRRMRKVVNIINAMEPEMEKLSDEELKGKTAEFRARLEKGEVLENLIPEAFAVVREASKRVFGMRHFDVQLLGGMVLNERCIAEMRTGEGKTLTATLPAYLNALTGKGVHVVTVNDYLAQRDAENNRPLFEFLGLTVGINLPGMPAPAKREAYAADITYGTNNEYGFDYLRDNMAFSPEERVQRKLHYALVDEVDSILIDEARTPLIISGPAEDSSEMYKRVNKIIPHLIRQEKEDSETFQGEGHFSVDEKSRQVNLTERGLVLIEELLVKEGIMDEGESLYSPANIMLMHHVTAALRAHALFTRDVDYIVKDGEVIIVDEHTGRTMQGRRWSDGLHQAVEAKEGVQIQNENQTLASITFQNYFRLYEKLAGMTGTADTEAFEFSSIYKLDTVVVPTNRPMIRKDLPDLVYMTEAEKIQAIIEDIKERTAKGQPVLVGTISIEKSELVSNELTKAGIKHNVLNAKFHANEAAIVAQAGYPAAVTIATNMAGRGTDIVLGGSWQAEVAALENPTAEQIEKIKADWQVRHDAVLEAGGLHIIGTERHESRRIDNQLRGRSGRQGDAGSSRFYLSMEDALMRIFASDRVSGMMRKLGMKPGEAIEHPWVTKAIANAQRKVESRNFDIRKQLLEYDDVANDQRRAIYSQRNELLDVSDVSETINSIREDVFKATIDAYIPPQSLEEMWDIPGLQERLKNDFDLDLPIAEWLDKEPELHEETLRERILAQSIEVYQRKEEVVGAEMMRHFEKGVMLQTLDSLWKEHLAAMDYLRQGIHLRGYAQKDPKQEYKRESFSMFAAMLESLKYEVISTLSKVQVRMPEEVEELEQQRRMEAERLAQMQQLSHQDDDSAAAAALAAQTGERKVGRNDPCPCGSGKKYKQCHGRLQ

For `CN(Cc1ccsc1)C(=O)Nc1ccc(S(C)(=O)=O)nc1`, the Percent Effect in test [1] is -2.7%; in test [2], 22.8%; in [3], -11.6%; in test [4] it was -5.34%; with Trypanosoma cruzi, 4.63%; in test [5] it was -3.04%. Also, the Percent Effect in test [6] was 10.6%; in the test filed under Homo sapiens, 5.01%; in test [7], 9.36%; in test [8], 24.1%; in test [9], -6.57%.
Regarding `CC1c2ncc(CNC(=O)C3CC3)n2CCN1Cc1cnn(C)c1` (stereo unspecified), the Percent Effect was -0.181% in [1]; 8% in test [2]; -3.48% in test [3]; -1.35% in test [4]; 6.56% in the test on Trypanosoma cruzi; -55.4% in test [5]. Besides, the Percent Effect in test [6] is 13.8%; in the test filed under Homo sapiens it was 5.07%; in [7], 3.12%; in test [8], 12.5%; in [9] it was -7.95%.
On to `Cc1cnn(CCNCC(O)COc2ccc(Cl)cc2)c1` (stereo unspecified), for which the Percent Effect in test [1] was -3.71%; in test [2] it was 10.1%; in [3], 0.158%; in test [4] it was 12.9%; with Trypanosoma cruzi it was 3.12%; in [5] it was 0.76%. Also, the Percent Effect in [6] was -1.88%; in the test listed under Homo sapiens, -3.16%; in test [7], 3.45%; in test [8] it was 8.86%; in test [9] it was -2.04%.
Regarding `CN(CCC(F)(F)F)C(=O)[C@H]1CSCN1C(=O)OC(C)(C)C`, the Percent Effect in [1] was -4.76%; in [2], 0%; in test [3] it was 3.13%; in test [4] it was 1.23%; in the test on Trypanosoma cruzi it was 8.03%; in [5], 0%. The Percent Effect in test [6] was 1.77%; in the test listed under Homo sapiens, -11.9%; in test [7], 1.07%; in [8], 2.5%; in test [9], -1.07%.
For `Cc1ccc(S(=O)(=O)N2C[C@H]3C[C@H](NC(=O)c4ccnn4C)[C@H]3C2)cc1`, the Percent Effect in test [1] is -1.89%; in test [2], -6.76%; in [3], 9.6%; in test [4] it was 1.27%; in the test with Trypanosoma cruzi, -0.988%; in test [5], -3.02%. Further, the Percent Effect is -3.28% in test [6]; 84.1% in the test filed under Homo sapiens; 2.15% in test [7]; 3.9% in [8]; 14% in test [9].
Regarding `O=C1CC(c2ccncc2)C2(CCN(C(=O)c3ccc[nH]3)CC2)N1` (stereo unspecified), the Percent Effect in test [1] is -2.27%; in [2], 18.9%; in test [3], -1.68%; in [4], -16.4%; with Trypanosoma cruzi, 4.01%; in test [5], -5.41%. Besides, the Percent Effect in [6] is 8.86%; in the test filed under Homo sapiens, 14.6%; in test [7] it was 3.24%; in test [8], 15.4%; in test [9], -0.00396%.
Turning to `N#Cc1ccc(OCCN2CCc3c(ncn3C3CC3)C2)cc1`, the Percent Effect in test [1] is -3.1%; in [2] it was 23.4%; in test [3], -12.7%; in test [4] it was -6.96%; in the test on Trypanosoma cruzi, -1.31%; in [5], 0%. In addition, the Percent Effect is 7.26% in [6]; -0.819% in the test filed under Homo sapiens; 13.6% in test [7]; 9.76% in test [8]; -10.1% in test [9].
Turning to `Cc1nn(C)c2cn(C(C)C(=O)NCc3cccnc3)nc12` (stereo unspecified), the Percent Effect in test [1] is -2.07%; in test [2] it was 14.7%; in test [3], -8.7%; in [4] it was 5.87%; in the test with Trypanosoma cruzi it was 1.77%; in test [5], -6.16%. Also, the Percent Effect in test [6] is 17.9%; in the test listed under Homo sapiens, 20.4%; in [7], -4.23%; in test [8], 10.3%; in [9], -9.99%.
With `Cc1noc(C)c1CN1CCN(Cc2nccn2C)C(C)C1` (stereo unspecified), the Percent Effect in test [1] was 0.213%; in test [2], 10.1%; in [3], -9.19%; in test [4], 2.86%; in the test on Trypanosoma cruzi, -10.1%; in test [5], 5.7%. The Percent Effect was 5.65% in test [6]; 18.5% in the test listed under Homo sapiens; -0.493% in test [7]; 11.4% in [8]; -5.78% in test [9].
In the case of `CCNC(c1ccc(OC)cc1)c1cccnc1` (stereo unspecified), the Percent Effect is -5.06% in [1]; -1.27% in test [2]; 5.52% in test [3]; 9.44% in [4]; -1.74% in the test on Trypanosoma cruzi; -0.645% in test [5]. The Percent Effect in test [6] is 3.94%; in the test filed under Homo sapiens, 6.89%; in test [7] it was 1.04%; in test [8], 5.06%; in test [9] it was -10.2%.
Regarding `CC(C)c1noc(CN2CCC3(CCCO3)CCC2=O)n1` (stereo unspecified), the Percent Effect was -8.4% in test [1]; 2.67% in test [2]; 0.336% in test [3]; -1.54% in test [4]; -3.8% in the test with Trypanosoma cruzi; -0.521% in test [5]. The Percent Effect is 2.27% in test [6]; 25.6% in the test filed under Homo sapiens; 1.64% in [7]; 6.17% in test [8]; -6.74% in test [9].
